Laboratory results published in PubChem BioAssay AID1345085 (National Center for Advancing Translational Sciences (NCATS), 2018).
Records with an inconclusive call do not appear. Where a call stands in place of a potency, no number is given. Unmarked numbers belong to inactive results. The source made the active and inactive calls. Calls follow the shape of the dose curve; as a rule, active = well fitted cell-killing curve with a large enough effect; inconclusive = small, poorly fitted or top-dose-only effect, or effect the other way; inactive = no such curve, though single readings can be large or run the other way.

Test system: SW626
Test: Confirmatory qHTS for gynecologic anti-cancer compounds from libraries of approved drugs and bioactive compounds; also: nearly all actives have a fitted effect of over 55% in size
Settings: gynecologic cancer cell panel viability, ATPlite luminescence, 48 h; series mostly up to 57.6 µM
Procedure, shortened: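 IC50 values derive from an ATPlite ATP-content luminescence assay following 48 h treatment at 37 C. Each compound ran as an 11-concentration, threefold series (57.5 uM to 0.977 nM); HEK 293T served as control line for selectivity index.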
Potency is read from the fitted curve at half-maximal effect.

SMILES | Potency | activity change, negative = viability loss
COc1cc(N2CCC(N3CCN(C)CC3)CC2)ccc1Nc1ncc(Cl)c(Nc2ccccc2S(=O)(=O)C(C)C)n1 | 21.7 µM (active) | –
C[C@]12CCC(=O)C=C1CC[C@@H]1[C@@H]2[C@@H](O)C[C@@]2(C)[C@H]1CC[C@]2(O)C(=O)CO | inactive | –
CCc1nc(C(N)=O)c(Nc2ccc(N3CCC(N4CCN(C)CC4)CC3)c(OC)c2)nc1NC1CCOCC1 | 3.78 µM (active) | –
CCN(CC)CCCC(C)Nc1c2ccc(Cl)cc2nc2ccc(OC)cc12 (configuration not stated) | 27.3 µM (active) | –
c1nc2nc(Nc3ccc(N4CCOCC4)cc3)nc(NC3CCCCC3)c2[nH]1 | inactive | –
NC(=O)c1ccc2nc(-c3ccc(Oc4ccc(Cl)cc4)cc3)[nH]c2c1 | inactive | –
Cc1cc(C2CCCCC2)n(O)c(=O)c1 | 8.86 µM (active) | –
Nc1nc(Cl)nc2c1ncn2C1OC(CO)C(O)C1F (configuration not stated) | inactive | –
CNC(=O)c1ccccc1Sc1ccc2c(/C=C/c3ccccn3)n[nH]c2c1 | 21.7 µM (active) | –
CCOc1ccc(Nc2nc(-c3c(C)nc4ccccn34)cs2)cc1 | inactive | –
O=c1[nH]c(=O)n([C@H]2C[C@H](O)[C@@H](CO)O2)cc1C(F)(F)F | inactive | –
CCCCN(CCCC)C(=O)CN1C[C@H](c2ccc3c(c2)OCO3)[C@@H](C(=O)O)[C@@H]1c1ccc(OC)cc1 | inactive | –
CC(C)Oc1ccc2c(=O)c(-c3ccccc3)coc2c1 | 21.7 µM (active) | –
Cc1ccc(C(N)=O)cc1Nc1nccc(-c2cn(C(C)C)c3cnccc23)n1 | inactive | –
COc1ccc2c(c1OC)C(=O)O[C@@H]2[C@H]1c2c(cc3c(c2OC)OCO3)CCN1C | inactive | –
Cc1nc2ccc(CN(C)c3ccc(C(=O)NC(CCC(=O)O)C(=O)O)s3)cc2c(=O)[nH]1 (configuration not stated) | inactive | –

SMILES | Potency | activity change, negative = viability loss
Cc1cncc2cccc(S(=O)(=O)N3CCCN(C(=O)CN)C[C@@H]3C)c12 | inactive | –
O=C(Nc1cn[nH]c1-c1nc2ccc(CN3CCOCC3)cc2[nH]1)NC1CC1 | inactive | –
Cc1nc(N)nc(N)c1-c1ccc(Cl)c(Cl)c1 | 3.85 µM (active) | –
CC(C)[C@@H](CS(=O)(=O)C(C)C)N1C(=O)[C@@](C)(CC(=O)O)C[C@H](c2cccc(Cl)c2)[C@H]1c1ccc(Cl)cc1 | inactive | –
CCC1C(=O)N(C)c2cnc(Nc3ccc(C(=O)NC4CCN(C)CC4)cc3OC)nc2N1C1CCCC1 (configuration not stated) | 2.43 µM (active) | –
Cc1cnc(CNC(=O)c2c(=O)c3ccc(N4CCCN(C)CC4)nc3n3c2sc2ccccc23)cn1 | – | -6.28% [at 10.7 µM]
CN(c1nccc(=O)[nH]1)C1CCN(c2nc3ccccc3n2Cc2ccc(F)cc2)CC1 | inactive | –
CC(C)CC(=O)Nc1n[nH]c2c1CN(C(=O)C1CCN(C)CC1)C2(C)C | inactive | –
Cc1nc(Nc2n[nH]c3c2CN(C(=O)NC(CN(C)C)c2ccccc2)C3(C)C)c2sccc2n1 (configuration not stated) | inactive | –
CC(C)Oc1ccc(C(=O)NC(CNC(=O)CN(C)C)Cc2ccc(-c3cn4cccc(C(C)O)c4n3)cc2)cc1Cl (configuration not stated) | inactive | –
Cc1cc(C(=O)N2CCN(c3cccc(Cl)c3)CC2)n(-c2ccccc2)n1 | inactive | –
Cc1csc(NC(=O)c2sc3nc4c(c(C(F)(F)F)c3c2N)CCC4)n1 | 1.72 µM (active) | –
Cc1ccc(C(=O)Nc2ccc(CN3CCN(C)CC3)c(C(F)(F)F)c2)cc1C#Cc1cnc2cccnn12 | 21.7 µM (active) | –
CC(C)(C)C(=O)OCOP(=O)(COCCn1cnc2c(N)ncnc21)OCOC(=O)C(C)(C)C | 17.2 µM (active) | –
COC(C)(C)CCn1nc(Nc2c(C)cccc2C)c2cnc(Nc3ccc(OCCN4CCCC4)c(F)c3)nc21 | 19.3 µM (active) | –
CCCCc1nc2cc(/C=C/C(=O)NO)ccc2n1CCN(CC)CC | 0.769 µM (active) | –
